Compound activity (PubChem)
This is one part of a sample in which hits are shown more often than they occur.
ST2 IL33 inh = IL1RL1 inhibition; AlphaLISA ST2-Fc/biotin-IL-33 interaction, 1 h; inhibition, % for hits at 17 µM; 78,000 tested, 2.3% active; AID 1259354; in the data active means inhibition above about 30%
Numbers stand for hits; - = inactive; ! = repeats disagree.

SMILES	ST2 IL33 inh
CCOC(=O)C1(CCCc2ccccc2)CCN(C(=O)c2ccc[n+]([O-])c2)CC1	-
COc1cccc(N2C(=O)NC(Cc3c[nH]c4ccccc34)C2=O)c1 (configuration not stated)	-
COC(=O)c1ccc2c(c1)C(=O)N(c1cccc(Cl)c1Cl)C2=O	-
CC(=O)c1ccc(N2CCN(c3ncnc4c3cnn4-c3ccc(Cl)cc3)CC2)cc1	-
COc1ccc(Cl)cc1C(=O)Nc1ccc(Nc2nc(C)cc(Nc3ccccc3)n2)cc1	-
CCc1cc(C(=O)NCc2c(C)ncc3c2CCN(C(=O)/C=C/c2cccs2)C3)no1	-
CCN(CCCNC(=O)c1cc2cc3ccc(Cl)cc3nc2o1)c1ccccc1	34.0%!
CNc1nc2c(C)cccn2c(=O)c1C=Nc1ccccc1	33%
O=C(Nc1ccccn1)c1cccc(S(=O)(=O)N2CCCCC2)c1	-
CCOC(=O)c1sc(-c2ccccc2)c(C#N)c1C	-
O=C(Nc1ccccc1-c1ccccc1)c1ccccc1	-
COc1ccc(N(C(F)F)S(=O)(=O)c2ccc(C)cc2)cc1	-
Cc1ccccc1C1=N/C(=C\c2ccc(N(C)C)cc2)C(=O)O1	40.0%
O=C(CCC1CCCN(Cc2ccc(F)cc2F)C1)N1CCN(Cc2ccccc2)CC1 (configuration not stated)	-
Cc1cc(C(=O)Nc2ccc(F)c(Cl)c2)no1	-
COCCNC(=O)C1c2ccccc2C(=O)N2CCc3ccccc3C12 (configuration not stated)	-
O=S(=O)(Nc1ccccc1O)c1ccccc1	-
Cc1cc(N(C)C)nc(Nc2ccc(NC(=O)c3ccccc3C)cc2)n1	31.0%
Cc1csc(=Nc2ccccc2)n1CC(O)c1ccc([N+](=O)[O-])cc1 (configuration not stated)	39%
Cn1c2c(c(=O)n(C)c1=O)C(c1cccc(F)c1)C1=C(N2)c2ccccc2C1=O (configuration not stated)	-
COc1ccc2cc(C(=O)NC(C)=O)c(=Nc3cccc(F)c3)oc2c1	-
